CtBP-E1A blk: qHTS Assay for Inhibitors of the CtBP/E1A Interaction; CtBP / adenovirus E1A interaction (AlphaScreen); 340,000 compounds, 0.49% hits; AlphaScreen GST-E1A/His-CtBP binding, 1536-well; active compounds read low; AID 651724, 2012; activity change, % (test concentration not listed); in the data active = activity change below about -65%; inconclusive = mostly about -30% to -63%
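AlphaScreen with 125 nM GST-E1A and 125 nM His-CtBP (5X stocks) in Tris pH 8.0, 300 mM NaCl, BSA, Tween 20, TCEP. Compounds preincubated 2 h at 37 deg C, then glutathione donor/nickel acceptor beads added for 1 h at 37 deg C in dark.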
Six1-Eya2 inh: qHTS Assay for Inhibitors of the Six1/Eya2 Interaction. AlphaScreen GST-Six1/His-Eya2 binding, biochemical; active compounds read low. activity change, % (test concentration not listed). 360,000 compounds, 0.56% hits. AID 651725, 2012; in the data active = activity change below about -65%; inconclusive = mostly about -30% to -63%
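AlphaScreen with GST-Six1 and His-Eya2 (5X mix: 250 nM and 500 nM), glutathione donor and nickel acceptor beads; buffer 50 mM Tris pH 8.0, 300 mM NaCl, 1 mM TCEP; 1 h at 37 C in the dark.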
BAZ2B block: qHTS Assay for Inhibitors of BAZ2B; AID 504333, 2011; Potency, µM (titrated, usually from 114 µM), most hits filed as inhibitors; AlphaScreen BAZ2B-H3K14Ac peptide displacement; 360,000 compounds, 4.4% hits; note: nearly all actives have a fitted effect of over 60% in size
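In this displacement format the biotinylated H3(5-23) peptide acetylated at Lys14 serves as ligand at 50 nM, with BAZ2B at 50 nM in PBS pH 7.4 containing 0.01% Tween-20. Donor and acceptor beads are 10 ug/mL final.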
TDP1 block: qHTS Assay for Inhibitors of Tyrosyl-DNA Phosphodiesterase (TDP1); 350,000 compounds, 0.28% hits; AID 485290, 2010; Potency, µM (doses to about 130 µM), usual class: inhibitors; recombinant TDP1, AlphaScreen DNA substrate cleavage; Tyrosyl-DNA phosphodiesterase 1 (Homo sapiens), Q9NUW8; note: nearly all actives have a fitted effect of over 40% in size
Target sequence (Q9NUW8 whole entry, looked up): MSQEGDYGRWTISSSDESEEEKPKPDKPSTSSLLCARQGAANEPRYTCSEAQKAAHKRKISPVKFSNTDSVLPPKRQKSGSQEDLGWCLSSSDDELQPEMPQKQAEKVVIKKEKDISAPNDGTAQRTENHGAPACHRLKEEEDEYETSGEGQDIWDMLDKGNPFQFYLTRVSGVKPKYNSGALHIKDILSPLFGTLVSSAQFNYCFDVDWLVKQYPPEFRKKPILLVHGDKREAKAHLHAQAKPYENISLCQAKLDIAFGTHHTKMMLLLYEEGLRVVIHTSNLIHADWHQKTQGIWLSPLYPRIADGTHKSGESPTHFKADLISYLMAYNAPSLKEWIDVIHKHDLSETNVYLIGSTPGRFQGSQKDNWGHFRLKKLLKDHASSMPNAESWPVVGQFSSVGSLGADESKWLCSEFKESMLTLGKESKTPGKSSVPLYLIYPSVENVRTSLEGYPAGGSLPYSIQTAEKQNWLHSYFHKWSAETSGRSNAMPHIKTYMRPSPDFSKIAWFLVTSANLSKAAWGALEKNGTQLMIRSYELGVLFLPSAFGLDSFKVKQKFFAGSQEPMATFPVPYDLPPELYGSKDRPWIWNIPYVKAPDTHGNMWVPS
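Signal: AlphaScreen proximity between streptavidin donor and anti-FITC acceptor beads on intact substrate. Reaction: Tdp1 1 nM, substrate 15 nM final, 5 min RT after 15 min compound preincubation.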
JMJD2A Tudor inh: qHTS Assay for Inhibitors of JMJD2A-Tudor Domain; Lysine-specific demethylase 4A (Homo sapiens), O75164; 390,000 compounds, 4.4% hits; AlphaScreen JMJD2A-Tudor / H3K4me3 peptide binding; Potency, µM (series often up to 114 µM), hits mostly inhibitors; note: nearly all actives have a fitted effect of over 50% in size
HP1b binding inh: HTS for Inhibitors of HP1-beta Chromodomain Interactions with Methylated Histone Tails. AlphaScreen HP1-beta / biotin-H3K9me3 peptide binding. Potency, µM (titrated, usually from 114 µM), hits mostly inhibitors. 390,000 compounds, 0.56% hits. AID 540317, 2011; note: nearly all actives have a fitted effect of over 70% in size
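Compound inhibition of the preformed complex between 50 nM HP1-beta and 50 nM biotinylated H3K9me3 peptide was read by AlphaScreen. Buffer was PBS pH 7.4 with 0.01% Tween-20. Incubations ran 30 min at room temperature, with 10 ug/mL donor/acceptor beads.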
Of the large screens only hits and unclear results are named; the others gave an inactive call. The list is not random: actives were taken first. Their share in the collection is about 5.3%. Unless noted, calls come from the whole dose curve; as a rule, active = well fitted inhibition curve with a large enough effect; inconclusive = small, poorly fitted or top-dose-only effect; inactive = no such curve, though single readings can be large or run the other way.

O=C1[C@H]2[C@H]3[C@H](O)[C@H](O)C/C(=N/OC[C@@H](O)COCc4ccco4)[C@@H]3CC[C@@H]2C(=O)N1Cc1ccccc1	none (no result: CtBP-E1A blk, Six1-Eya2 inh, BAZ2B block, JMJD2A Tudor inh, HP1b binding inh)
CCc1cc2c(nc1CC)CCN(CC/C(C)=N/O[C@@H](C)CN1CCCCc3nc(C)c(C)cc31)C2	none (no result: CtBP-E1A blk, Six1-Eya2 inh, BAZ2B block, JMJD2A Tudor inh, HP1b binding inh)
Oc1ccc(F)c2cccnc12	Six1-Eya2 inh -81.4, BAZ2B block 15.8µM, JMJD2A Tudor inh 10µM
CCCC(=O)NC(c1ccc(C)cc1)c1ccc2cccnc2c1O (stereo not drawn)	CtBP-E1A blk -90, Six1-Eya2 inh -66, BAZ2B block 14µM, JMJD2A Tudor inh 56µM
COc1ccc(N2CCN(S(=O)(=O)c3cccc4nsnc34)CC2)cc1	BAZ2B block inconclusive, JMJD2A Tudor inh 56.2µM
Cc1cccc(NC(=O)CN2C(=O)CCSc3ccc(S(=O)(=O)N4CCOCC4)cc32)c1C	TDP1 block 35.5µM, JMJD2A Tudor inh 50.1µM
CN(C)c1ccc(CNC(=O)c2cccn2-c2nnc(N3CCCCC3)s2)cc1	BAZ2B block 40µM, JMJD2A Tudor inh inconclusive (no result: CtBP-E1A blk, Six1-Eya2 inh)
COc1ccc(-c2nc(-c3ccccc3)c(-c3ccccc3)[nH]2)cc1Br	none (no result: CtBP-E1A blk, Six1-Eya2 inh)
C[C@@H](/C=C\c1cccc(Oc2ccc(F)cc2)c1)N(O)C(N)=O	none (no result: CtBP-E1A blk, Six1-Eya2 inh, BAZ2B block, JMJD2A Tudor inh, HP1b binding inh)
O=c1c2ccccc2cnn1Cc1n[nH]c(=S)n1-c1ccc(F)c(Cl)c1	JMJD2A Tudor inh 7.94µM
N#C/C(=C\C=C\c1ccccc1)c1nc(-c2ccc3c(c2)OCO3)cs1	none
COc1cc(OC)c2c(-c3ccccc3)cc(=O)oc2c1C(CCN1CCCCC1)c1ccc(N(C)C)cc1 (stereo not drawn)	CtBP-E1A blk inconclusive, Six1-Eya2 inh inconclusive, BAZ2B block 16µM, JMJD2A Tudor inh 11µM, HP1b binding inh inconclusive
O=C(Cn1c(=O)c2cccn2c2ccc(F)cc21)NCc1cccc(Cl)c1	BAZ2B block inconclusive, JMJD2A Tudor inh inconclusive (no result: CtBP-E1A blk, Six1-Eya2 inh)
O=C(CSc1n[nH]c(-c2ccncc2)n1)Nc1ccc(F)cc1	none
COc1ccccc1N1CCN(Cc2nc(N)nc(Nc3ccccc3)n2)CC1	JMJD2A Tudor inh 50.1µM
O=C(Nc1ccc(Cl)cc1F)c1cnc2sc(N3CCOCC3)nn2c1=O	none (no result: CtBP-E1A blk, Six1-Eya2 inh)
COc1cccc(C(=O)C2CCCN(C/C=C/c3ccccc3OC)C2)c1 (stereo not drawn)	JMJD2A Tudor inh inconclusive
COc1ccc(C(=O)NC(c2ccc(Cl)cc2)c2cc(Cl)c3cccnc3c2O)cc1 (stereo not drawn)	none (no result: CtBP-E1A blk, Six1-Eya2 inh)
Cc1ccc(C(Nc2ccccn2)c2ccc3cccnc3c2O)cc1 (stereo not drawn)	BAZ2B block 28µM, JMJD2A Tudor inh 20µM (no result: CtBP-E1A blk, Six1-Eya2 inh, TDP1 block)
COc1cccc(-c2cn3ncsc3n2)c1	BAZ2B block inconclusive (no result: CtBP-E1A blk, Six1-Eya2 inh)
CCN(CC)CCOC(=O)c1ccc(N/C=C(/C#N)c2nc(-c3ccc(OC)cc3)cs2)cc1	BAZ2B block inconclusive, JMJD2A Tudor inh 56.2µM, HP1b binding inh inconclusive (no result: TDP1 block)
COc1ccc(Br)cc1CNC(=O)C1CCCCN1S(=O)(=O)c1ccc(F)cc1 (stereo not drawn)	none (no result: CtBP-E1A blk, Six1-Eya2 inh)
COc1cc(OC)c2c(-c3ccccc3)cc(=O)oc2c1C(CCN1CCCCC1)c1ccc2c(c1)OCO2 (stereo not drawn)	BAZ2B block inconclusive, JMJD2A Tudor inh inconclusive
O=C(O)c1n[nH]c2c1CC(C1CCCCC1)CC2 (stereo not drawn)	BAZ2B block 70.8µM
Cc1ccc(C)c(N2CCN(C(=O)CCCCCn3c(=O)[nH]c4ccccc4c3=O)CC2)c1	none (no result: CtBP-E1A blk, Six1-Eya2 inh)
CCOc1cc(NCc2ccccc2)c2ncn(C(C)C)c2c1	CtBP-E1A blk inconclusive, Six1-Eya2 inh inconclusive, JMJD2A Tudor inh 50µM, HP1b binding inh inconclusive (no result: BAZ2B block)
CCC1(CC)NC(=O)N(CC(=O)Nc2sc3c(c2C(N)=O)CCC3)C1=O	BAZ2B block 50µM, JMJD2A Tudor inh inconclusive (no result: TDP1 block)
CCCCCOc1ccc(/C=c2\sc3nc(=O)c(-c4ccccc4)nn3c2=O)cc1OC	none
CCC(=O)Nc1cc(NC(=O)CSc2ncc(-c3ccc(F)cc3)n2Cc2ccco2)ccc1C	JMJD2A Tudor inh inconclusive (no result: BAZ2B block)
Cc1ccc(-c2nc(-c3cccs3)c(-c3cccs3)[nH]2)cc1	none (no result: CtBP-E1A blk, Six1-Eya2 inh)
COC(=O)c1ccc(=O)c2nc3/c(=C/O)c(O)cc(=O)c3[nH]c12	CtBP-E1A blk -93.8, Six1-Eya2 inh -88.7, BAZ2B block 0.708µM, TDP1 block inconclusive, JMJD2A Tudor inh 0.631µM

Assay outcomes: PubChem BioAssay, National Center for Advancing Translational Sciences (NCATS)
